# Source: ChEMBL document CHEMBL3988442, “University of Dundee, Small-Polar-MMV Screening Library” (2021)
# Target: T1, Aspartate--tRNA(Asp/Asn) ligase (Mycobacterium tuberculosis (strain ATCC 25618 / H37Rv)) (UniProt P9WFW3); note: in the data most compounds retested in dose-response had high values
# T1 sequence (whole entry): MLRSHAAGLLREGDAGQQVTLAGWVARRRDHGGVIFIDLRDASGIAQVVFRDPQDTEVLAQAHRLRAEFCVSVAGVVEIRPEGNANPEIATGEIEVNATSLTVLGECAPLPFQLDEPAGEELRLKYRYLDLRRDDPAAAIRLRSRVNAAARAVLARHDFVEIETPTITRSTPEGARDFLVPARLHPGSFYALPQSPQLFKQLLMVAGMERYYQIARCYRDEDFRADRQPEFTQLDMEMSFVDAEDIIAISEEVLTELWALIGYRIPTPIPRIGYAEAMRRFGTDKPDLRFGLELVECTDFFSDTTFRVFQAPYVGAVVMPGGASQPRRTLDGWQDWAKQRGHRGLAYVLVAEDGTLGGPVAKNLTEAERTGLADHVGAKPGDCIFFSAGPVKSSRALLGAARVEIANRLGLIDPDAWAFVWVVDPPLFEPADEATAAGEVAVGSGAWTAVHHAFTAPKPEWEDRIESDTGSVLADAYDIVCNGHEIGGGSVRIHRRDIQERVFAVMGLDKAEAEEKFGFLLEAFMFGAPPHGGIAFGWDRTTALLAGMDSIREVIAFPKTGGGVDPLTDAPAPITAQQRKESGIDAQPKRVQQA
# Test: Assay for Asp RNA synthetase-1 from Mycobacterium tuberculosis
# Type: functional
# Design: scale not given: direction of the effect not stated beside the values
# Conditions: 30 µM
row,Compound,Percent Effect [%]
1,Cc1cc(NC(=O)CN2CCc3cnc(C)nc3C2)on1,-1.18
2,Cc1cccc(S(=O)(=O)NCC(C)N2CCN(C)CC2)c1Cl (stereo unspecified),1.52
3,O=C(Nc1ccccc1)C1CN(CC2CC2)CC12CCOCC2 (stereo unspecified),0.903
4,CS(=O)(=O)N1CC[C@H]2O[C@H](C(=O)NCCc3ccncc3)CC[C@H]21,7.02
5,Cc1ncc2c(n1)CCN(Cc1nc3ccccc3o1)C2,6.98
6,CCNC(=O)N1CCCC(c2noc(CC)n2)C1 (stereo unspecified),-2.74
7,CCc1noc(C(C)N2CCOCC2)n1 (stereo unspecified),-10.8
8,CCc1nc(CN(C)CC2CCN(CC(C)O)CC2)no1 (stereo unspecified),-3.85
9,COc1cccc(CN(C)Cc2ccc(C#N)cc2)c1OC,-1.31
10,Cc1cc(NCc2cccnc2)n2nc(C)cc2n1,-2.06
11,O=C(c1ccncc1)N1CCCn2c(CN3CCCCC3)nnc2C1,-3.93
12,O=C1N(c2ccc(F)cc2)Cc2nc(=O)n(Cc3cccc(Cl)c3)n21,0.784
13,Cc1ccccc1N1CC2(CCN(S(=O)(=O)c3cccs3)C2)CC1=O (stereo unspecified),0.41
14,Cc1[nH]c2ccccc2c1-c1ccnc(NC[C@H](O)CO)n1,0.691
15,Cc1c(C(=O)N2CCCC2c2cnn(C)c2)nnn1-c1ccccc1 (stereo unspecified),-1.92
16,Cc1cc(N2CCCCCC2)n2nc(C)c(C)c2n1,0.167
17,CC(C)n1cc(CN2CCCN(C(=O)c3cc(Cl)c[nH]3)CC2)cn1,5.29
18,CCOCCCNc1nc(O)cc(C2CC(=O)N(C)C2)n1 (stereo unspecified),-1.77
19,COc1cccc(C(=O)NCC(O)c2cccs2)c1 (stereo unspecified),-4.63
20,Cc1nnc(NC(=O)NCc2ccc(N3CCN(C)CC3)nc2)s1,3.74
21,N#Cc1ccc(CNC(=O)NC2CCN(CC(F)F)CC2)cc1,-4.22

# Target: Shiga toxin 2 (Escherichia coli O157:H7) (UniProt P09385+P09386)
# Test: E. coli 0.157:H7 Shiga Toxin SOP - stx2 screening assay
# Type: functional
# Design: scale not given: direction of the effect not stated beside the values
# Conditions: 30 µM
row,Compound,Percent Effect [%]
1,Cc1ncsc1C(=O)NCc1cccs1,1.3
2,Cc1ccc(CN2CCOC3(COCCN(CCN(C)C)C3)C2)o1 (stereo unspecified),-4.4
3,CC(=O)N1N=C(c2ccccc2)OC1C(=O)NCCC1=CCCCC1 (stereo unspecified),22.5
4,CC1CCN(c2ncc3c(n2)CN(c2ccc4c(c2)OCO4)C3=O)CC1,-21.4
5,CNS(=O)(=O)c1ccc(C(=O)N2CCCC2c2cnn(C)c2)o1 (stereo unspecified),-29.3
6,Cc1noc(C2CCCCN2C(=O)NC2CCCC2)n1 (stereo unspecified),-14.7
7,CCOCC(O)CN1CCN(C(=O)c2ccccc2Cl)CC1 (stereo unspecified),24.8
8,CC(C)NC(=O)[C@@H]1C[C@H](N)CN1C(=O)c1cc2ccccc2[nH]c1=O,-0.544
9,NC(=O)C1CCN(C(=O)Cn2nc(-c3ccccc3)oc2=O)C1 (stereo unspecified),-67.9
10,Cc1cc(N(C)C)nc(C2(C)CCCN2C(=O)c2cnccn2)n1 (stereo unspecified),-0.274
11,CS(=O)(=O)NC[C@H]1OC[C@@H]2CCN(Cc3ccc(F)cc3)C[C@@H]21,-21.2
12,CC(C(=O)N1CCCN(Cc2ccc(C#N)cc2)CC1)n1ccnc1 (stereo unspecified),29.9
13,CC(=O)N1CC[C@H]2OCC[C@@]2(C(=O)NCc2ccco2)C1,-17.2
14,CC(=O)N1[C@H](Cn2cncn2)C[C@@H]2CN(c3ccc(C)nn3)CC[C@@H]21,-4.03
15,CC(c1ccc(Cl)cc1)N1CCN(CCNS(C)(=O)=O)CC1 (stereo unspecified),-11.7
16,O=C(NCC1CCOCC1)[C@H]1C[C@@H]2CCN(Cc3ccncc3)C[C@@H]2O1,-19.5
17,CN(C)CCN1CCC2(CCN(C(=O)c3ccc(F)cc3)CC2)C1=O,-5.38
18,CN1CC(C(=O)NC(C)(C)C)CC1=O (stereo unspecified),-21.3
19,Cc1ccc(CNC(=O)CN2C=Nc3ccccc3S2(=O)=O)s1,9.11
20,Cc1cc(NC(=O)CN2CCc3cnc(C)nc3C2)on1,-34.7

row,Compound,Percent Effect [%]
1,Cc1cccc(S(=O)(=O)NCC(C)N2CCN(C)CC2)c1Cl (stereo unspecified),-12.1
2,O=C(Nc1ccccc1)C1CN(CC2CC2)CC12CCOCC2 (stereo unspecified),-13.2
3,CS(=O)(=O)N1CC[C@H]2O[C@H](C(=O)NCCc3ccncc3)CC[C@H]21,-26
4,Cc1ncc2c(n1)CCN(Cc1nc3ccccc3o1)C2,-21.4
5,CCNC(=O)N1CCCC(c2noc(CC)n2)C1 (stereo unspecified),17.9
6,CCc1noc(C(C)N2CCOCC2)n1 (stereo unspecified),6.48
7,CCc1nc(CN(C)CC2CCN(CC(C)O)CC2)no1 (stereo unspecified),11
8,COc1cccc(CN(C)Cc2ccc(C#N)cc2)c1OC,9.74
9,Cc1cc(NCc2cccnc2)n2nc(C)cc2n1,13.8
10,O=C(c1ccncc1)N1CCCn2c(CN3CCCCC3)nnc2C1,-4.1
11,O=C1N(c2ccc(F)cc2)Cc2nc(=O)n(Cc3cccc(Cl)c3)n21,-12.3
12,Cc1ccccc1N1CC2(CCN(S(=O)(=O)c3cccs3)C2)CC1=O (stereo unspecified),-0.82
13,Cc1[nH]c2ccccc2c1-c1ccnc(NC[C@H](O)CO)n1,-30.4
14,Cc1c(C(=O)N2CCCC2c2cnn(C)c2)nnn1-c1ccccc1 (stereo unspecified),-11.8
15,Cc1cc(N2CCCCCC2)n2nc(C)c(C)c2n1,19.6
16,CC(C)n1cc(CN2CCCN(C(=O)c3cc(Cl)c[nH]3)CC2)cn1,3.9
17,CCOCCCNc1nc(O)cc(C2CC(=O)N(C)C2)n1 (stereo unspecified),-22.7
18,COc1cccc(C(=O)NCC(O)c2cccs2)c1 (stereo unspecified),2.93
19,Cc1nnc(NC(=O)NCc2ccc(N3CCN(C)CC3)nc2)s1,24.2
20,N#Cc1ccc(CNC(=O)NC2CCN(CC(F)F)CC2)cc1,-8.96
